Results from the supplement of paper PMC3334620.
In all, about 33,000 sequences were measured (“E-score (-0.5 to 0.5)”: median about -0.035, highest 2% from about 0.34 on). The sample holds the highest values, similar sequences and a random draw of the others, so the mix is not that of the screen.

molecular target: T1, Mot3 (UniProt P54785); assay: PBM E-score (8-mer binding enrichment) (E-score (-0.5 to 0.5)); higher = stronger / more preferred TF binding; conditions: protein concentration: 200 nM; construct: GST-full length
T1 sequence: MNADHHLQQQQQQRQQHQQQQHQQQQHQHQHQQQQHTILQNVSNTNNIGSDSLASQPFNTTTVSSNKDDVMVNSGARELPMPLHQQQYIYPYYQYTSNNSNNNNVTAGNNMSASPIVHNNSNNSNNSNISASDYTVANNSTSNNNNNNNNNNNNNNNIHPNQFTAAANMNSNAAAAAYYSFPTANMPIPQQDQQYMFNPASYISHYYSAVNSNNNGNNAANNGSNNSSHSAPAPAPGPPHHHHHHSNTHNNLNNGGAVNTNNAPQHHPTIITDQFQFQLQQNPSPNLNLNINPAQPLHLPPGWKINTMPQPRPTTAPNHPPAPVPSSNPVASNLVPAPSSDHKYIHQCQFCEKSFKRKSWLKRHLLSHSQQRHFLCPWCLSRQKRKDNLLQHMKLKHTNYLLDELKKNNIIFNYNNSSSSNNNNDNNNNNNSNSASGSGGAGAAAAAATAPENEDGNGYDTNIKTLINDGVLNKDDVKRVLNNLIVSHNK
Procedure, shortened: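 Yeast transcription factors carrying a GST tag, as full-length proteins or DNA-binding domains, were produced by PURExpress in vitro transcription/translation. About 100-200 nM protein was applied to universal all-10-mer Agilent arrays, double-stranded by primer extension on fresh or once-stripped slides. Bound protein was detected with fluorescent anti-GST, and scans were normalised with masliner. The Universal PBM Analysis Suite gave each ungapped eight-base word, pooled with its reverse complement, an E-score, a modified Wilcoxon-Mann-Whitney statistic.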

| Sequence | PBM E-score |
| --- | --- |
| CCAAGTCG | -0.155 |
| ATACATAC | 0.28 |
| AGCAGAAT | 0.059 |
| GTGACACA | 0.0545 |
| CCGCCTAC | -0.166 |
| GAGGCAGA | -0.164 |
| GGCCGAAA | -0.186 |
| TATACGAA | 0.0446 |
| AGGTGTGC | 0.0416 |
| GGTGGTGA | -0.179 |
| CATAGGAA | 0.231 |
| AACACGGA | 0.252 |
| AATACATT | 0.235 |
| AAAGGTAA | 0.324 |
| AAATGTAA | 0.346 |
| AGTACACA | 0.313 |
| ATGAAAGC | 0.103 |
| ATTACAGG | 0.359 |
| ATATTAAA | 0.184 |
| ACCGTGTC | 0.216 |
| GACATGTA | 0.355 |
| ATTACATG | 0.435 |
| AACATGAC | 0.359 |
| TATTAACA | 0.359 |
| GGGCACCC | -0.0287 |

| Sequence | PBM E-score |
| --- | --- |
| ATACAGAT | 0.0248 |
| AAGGCATG | 0.303 |
| AGGACACT | -0.159 |
| CCCAGATC | -0.111 |
| GCCGTGTA | 0.349 |
| CGTGCTAG | -0.0215 |
| ATAGGTGG | 0.0389 |
| AAGCCCTG | -0.0744 |
| AAAGGCTC | 0.354 |
| CAGGTTCG | -0.00261 |
| CCTGCAGG | 0.413 |
| CAGGTGCA | 0.0796 |
| GCAGCCTA | -0.0663 |
| ATATGCGC | 0.0367 |
| ACACGGGT | 0.348 |
| CTGAATGA | 0.00529 |
| ATCTACCG | -0.115 |
| ACGGCACT | -0.139 |
| AACAGGCT | 0.305 |
| ACACCCCG | -0.336 |
| AAGGGTAT | -0.018 |
| ACAACTAA | 0.183 |
| AGTTTACG | 0.188 |
| AACGGCGG | -0.117 |
| ATTTAACG | 0.247 |

| Sequence | PBM E-score |
| --- | --- |
| GTCCTCCA | -0.175 |
| CGGCACAC | -0.21 |
| CTAACATA | 0.156 |
| GCACAGCA | 0.144 |
| ATCGGCGG | -0.342 |
| CGGAACTA | -0.265 |
| ACTGTGTC | 0.112 |
| GGAGGCAC | 0.474 |
| ATAAGGCC | -0.142 |
| TCGGCTAA | -0.0724 |
| AGTACCTC | -0.107 |
| CAGAGCCG | -0.157 |
| GGGGCACA | -0.202 |
| AAGTGTAC | 0.0824 |
| CGCAGGCG | 0.17 |
| CGTAGCGA | -0.285 |
| GGCATGGA | -0.0411 |
| CGTGTCAG | 0.223 |
| CACTGGCC | -0.267 |
| ATTTACGC | 0.239 |
| CGTGCCGC | -0.111 |
| AACATGAG | 0.277 |
| CATACACG | 0.316 |
| AATTTTAC | 0.222 |
| GCATTCAC | 0.0735 |

| Sequence | PBM E-score |
| --- | --- |
| CGTGTAAA | 0.438 |
| ATGCTCTG | -0.203 |
| GTGCCTTA | 0.49 |
| TCAGGTAA | 0.324 |
| CCCAAGGA | -0.0628 |
| GTGTAAGA | 0.312 |
| GGTGGGCA | 0.0151 |
| AACACAGC | 0.268 |
| CGTAGCCC | -0.0561 |
| CCACAATA | -0.0891 |
| GTTTCCTA | 0.411 |
| CCCGTGTA | 0.376 |
| CCTACTCA | -0.046 |
| GGGTACCA | -0.0217 |
| CTAAGGCC | -0.0134 |
| ATGCCTCA | 0.111 |
| AACATTGT | 0.257 |
| ATTCTGTC | -0.0735 |
| CGTGTCAC | 0.157 |
| ACAGGTGA | 0.0111 |
| GCCAGCGC | -0.236 |
| CCAGGCAA | 0.477 |
| TGAGGCAA | 0.389 |
| AGGGTCTA | -0.153 |
| CGAATTCG | -0.137 |

| Sequence | PBM E-score |
| --- | --- |
| GCAGGAGC | 0.0355 |
| CAAGTCGA | -0.156 |
| ATGTAATA | 0.405 |
| AGATGTAA | 0.272 |
| ACGCTTCC | -0.0948 |
| ATGGATTG | 0.0625 |
| AAAGGCAT | 0.39 |
| CAGAAACA | 0.0657 |
| CCGCTAAC | -0.0566 |
| AGGCACCA | 0.492 |
| AAGTTCCT | 0.341 |
| CTTAAGGC | 0.314 |
| CCGTAATA | 0.121 |
| GTTGTAAA | 0.31 |
| GCACAACA | 0.35 |
| CTATTACC | 0.142 |
| GGGAAGCA | -0.178 |
| ATACTTAA | 0.173 |
| AATACGCG | 0.354 |
| AAGCATCC | -0.202 |
| ACACTTAC | 0.188 |
| AGGCAAGC | 0.489 |
| CGGAACGA | 0.0162 |
| GATTACTA | 0.122 |
| GCAAAAAA | 0.203 |

| Sequence | PBM E-score |
| --- | --- |
| CGTAGGCC | -0.0263 |
| TCAAGGCA | 0.458 |
| GAGCGCTC | -0.331 |
| AGCCATAC | -0.163 |
| CGCAGGTC | 0.0458 |
| CAAGGCAC | 0.488 |
| GACTGATA | -0.216 |
| CACCTTAA | 0.0232 |
| ATCCTGCG | 0.0225 |
| ACACGCGA | 0.292 |
| ATTAAGGC | 0.378 |
| CTTGATAC | 0.00505 |
| AGGAACGG | 0.463 |
| GTTACGTA | 0.177 |
| GTACCTGA | 0.402 |
| CCCTGGTC | -0.315 |
| CGGCAAGC | -0.0333 |
| CGCGACGC | -0.148 |
| TAAATACA | 0.366 |
| TATTTAAA | 0.231 |
| CAGTTGTA | 0.00216 |
| CAGCCGCG | -0.0863 |
| AGGTAACC | 0.321 |
| AGTGTAAC | 0.128 |
| AACACGGT | 0.353 |

| Sequence | PBM E-score |
| --- | --- |
| CAGGTAAC | 0.39 |
| CCATTGAA | 0.0844 |
| CTGTGTGA | 0.181 |
| CCCTTGCC | 0.0298 |
| AGAGGTTA | 0.0342 |
| AGTGCCGG | 0.0259 |
| ACACTACC | -0.089 |
| CCCCACAA | -0.0534 |
| CGGTAATC | -0.149 |
| ATGTTACC | 0.237 |
| ATTACGCG | 0.377 |
| ATAGGAAC | 0.456 |
| CTCTACCA | -0.192 |
| CCCCTACA | 0.0392 |
| AACCTGCA | 0.0857 |
| CTTACACA | 0.3 |
| ATGCCTGG | 0.127 |
| TGGTACAA | 0.0168 |
| CTACCTAC | 0.188 |
| GTAGGAAA | 0.429 |
| CGAGGCAG | -0.0696 |
| AAGGGGGC | -0.138 |
| CATTCAGC | -0.12 |
| CATGTTAC | 0.332 |
